# Inconclusive results are not listed. A number with no mark means an inactive call. The source made the active and inactive calls. Unless noted, calls follow the shape of the full dose curve.
# Assays:
# [1] = Cell Viability - LYMP1-002 - Assay at 40 hr (AID 994; active = well fitted cell-killing curve with a large enough effect;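 also: 0% = DMSO only and full inhibition = 92 µM tetraoctylammonium bromide; nearly all actives have a fitted effect of over 60% in size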)
# Summary of the method: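 Concentration-dependent ATP loss after 40 hr treatment at 37 C defined toxicity; AC50 values were obtained by fitting the standard Hill equation.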
# [2] = qHTS assay for small molecule activators of the p53 signaling pathway (AID 651743; active = well fitted activation curve with a large enough effect in the signal ratio, not every such curve was filed as active; the % refers to the signal ratio; also: series mostly up to about 92 µM; % of control where 0% means no effect); conditions: HCT-116 p53RE-bla, beta-lactamase FRET ratio, 16 h; active compounds read high
# Summary of the method: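 A beta-lactamase reporter under p53 response element control, stably carried by HCT-116 cells, reported pathway activation. Test compounds were applied for 16 hours at 37 C, and fluorescence was measured 2 hours after adding the B/G FRET substrate.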
# [3] = target: Estrogen receptor (Homo sapiens) (UniProt P03372); experiment: qHTS assay for small molecule antagonists of estrogen receptor alpha signaling (AID 588513; active = well fitted curve in the direction sought with a large enough effect in the signal ratio, with a control signal flat, not every such curve was filed as active; the % refers to the signal ratio; also: % is scaled to controls: 0 for no effect and ±100 for the full control effect)
# Sequence of Estrogen receptor (Homo sapiens) (P03372 whole entry, looked up): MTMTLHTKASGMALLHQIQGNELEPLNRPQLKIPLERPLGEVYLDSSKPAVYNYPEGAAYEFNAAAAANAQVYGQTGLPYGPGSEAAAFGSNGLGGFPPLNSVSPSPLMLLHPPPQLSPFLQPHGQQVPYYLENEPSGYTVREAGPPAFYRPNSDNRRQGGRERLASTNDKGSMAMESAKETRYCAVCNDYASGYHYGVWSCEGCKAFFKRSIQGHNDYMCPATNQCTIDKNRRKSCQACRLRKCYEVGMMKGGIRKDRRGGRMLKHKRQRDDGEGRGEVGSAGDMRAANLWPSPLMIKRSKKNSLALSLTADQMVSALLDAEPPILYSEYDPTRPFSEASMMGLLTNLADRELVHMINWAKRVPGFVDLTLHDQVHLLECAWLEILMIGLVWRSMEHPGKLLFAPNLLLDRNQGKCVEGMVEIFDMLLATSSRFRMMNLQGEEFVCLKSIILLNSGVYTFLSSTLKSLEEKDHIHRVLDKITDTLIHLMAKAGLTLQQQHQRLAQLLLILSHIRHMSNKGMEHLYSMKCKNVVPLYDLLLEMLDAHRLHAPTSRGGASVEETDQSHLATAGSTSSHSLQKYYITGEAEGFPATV
# Summary of the method: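 Antagonist mode: inhibition of 0.5 nM 17-beta-estradiol-driven beta-lactamase reporter in HEK 293 ER-alpha-UAS-bla cells, 18 h at 37C, CCF4 readout after 2 h at RT. Normalised to estradiol and DMSO; titration fitted to Hill.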
# [4] = target: Estrogen receptor (Homo sapiens) (UniProt P03372); experiment: qHTS assay for small molecule agonists of estrogen receptor alpha signaling (AID 588514);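 also: 0% = vehicle only and 100% = reference agonist; nearly all actives have a fitted effect of over 70% in size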
# Summary of the method: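 Fluorescence from CCF4 cleavage reports ER-alpha-driven beta-lactamase expression in HEK 293 cells treated 18 hrs at 37 C. Data normalized to 17-beta-estradiol (20 nM) and DMSO, fitted to Hill equation.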
smiles,measurement,setting,value
C=CC(C)(O)CCC=C(C)C (centres undefined),outcome,[1],inactive
CC1=CC(=O)CC(C)(C)C1(O)/C=C/C(C)=C\C(=O)O (centres undefined),activation,[2],-1.58%
COS(C)(=O)=O,outcome,[3],inactive
same,outcome,[4],inactive

# Source: PubChem BioAssay (NCATS)
